The source of these data is ChEMBL document CHEMBL4513216, “Probing the Open Global Health Chemical Diversity Library for Multistage-Active Starting Points for Next-Generation Antimalarials” (ACS Infect Dis, 2020).

The campaign covered roughly 68,000 compounds. About 2,700 (4%) showed an effect of 50% or more. This is one part of a sample in which strong results are shown more often than they occur.

The test system of this experiment is Plasmodium berghei. The experiment can be described thus: Screen against P. berghei liver stage (PbLuc), transformed with Luciferase, at 2uM. It counts as functional, HepG2. To be noted: tested at 2 uM.
As to `Cc1nc(C(C)C)sc1C(=O)N1CCN(C2CCSCC2)CC1`, the INHIBITION is 18.77%.

Regarding `Cc1sc(-c2ccco2)nc1C(=O)N(CC(N)=O)C1CCCC1`, the INHIBITION is listed as 61.82%.

Consider `c1ccc(O[C@H]2CO[C@@]3(CCN(Cc4ccc5c(c4)OCO5)C3)C2)nc1`, for which the INHIBITION is 40.83%.

For `O=C(NC1CCC1)[C@@H]1CCO[C@@H]2CCN(C3CCCC3)C[C@H]21`, the INHIBITION is reported as 51.26%.

On to `Cc1noc(C)c1CCC(=O)Nc1ccn(C)n1`, for which the INHIBITION is recorded as -7.68%.

In the case of `CC(C)=CCN1C(=O)[C@@H]2CC[C@H]1CN(Cc1cccnc1N)C2`, the INHIBITION came to 16.01%.

Turning to `O=C(Nc1cccnc1)C1Cc2nc(-c3ccsc3)sc2N1CC1CC1` (centres undefined), the INHIBITION is 18.2%.

For `O=C1CC(c2ccncc2)c2c(sc3c2CCCC3)N1` (centres undefined), the INHIBITION was -5.89%.

Turning to `CCc1ncc(C(=O)N2CCCCC2Cn2cccn2)s1` (centres undefined), the INHIBITION came to 63.95%.

For the compound `CCc1nnc2n1CCN(C(=O)CN(C)C1CC1)C2`, the INHIBITION was -3.06%.

Consider `CC(=O)N1CCC(C(=O)NCCN2CCCCC2)CC1`, for which the INHIBITION came to 18.97%.

For the compound `Cn1cncc1C(=O)N1C[C@@H]2CCN(c3cnccn3)C[C@@H]2C1`, the INHIBITION was found to be 5.44%.

Turning to `CC1COCCN1C(=O)COc1ccc(Oc2ccccn2)cc1` (centres undefined), the INHIBITION amounted to 41.88%.

Take `CN1CCC(n2nc(Cc3cccs3)nc2-c2ccncc2)CC1`: the INHIBITION is recorded as 21.97%.

As for `NS(=O)(=O)N1CCc2ccc(NC(=O)CC(F)(F)F)cc21`, the INHIBITION stood at 6.91%.

On to `Cc1ccc(C(=O)NCC(O)c2ccc(Cl)s2)c(=O)[nH]1` (centres undefined), for which the INHIBITION was 10.05%.

Take `COc1ccccc1NC(=O)c1[nH]nc(C(C)C)c1Br`: the INHIBITION was determined as -2.93%.

As for `CC(=O)N1CCC2(CCCN(S(=O)(=O)c3ccccc3)C2)C1` (centres undefined), the INHIBITION was determined as 52.36%.

On to `O=C1Nc2ccccc2CC12CCCN2Cc1ccc(F)cc1` (centres undefined), for which the INHIBITION is -0.14%.

With `CCC[C@@H]1CN(c2ncnc3sccc23)C[C@H]1C(=O)O`, the INHIBITION was found to be 51.48%.

Regarding `O=C(CCc1ccco1)NS(=O)(=O)Cc1ccon1`, the INHIBITION amounted to 50.59%.

Consider `CC1CCN(CCNC(=O)c2cncnc2C(C)C)CC1`, for which the INHIBITION is 25.35%.

`COc1ccc2c(c1)CCCC2CC(=O)NCC(=O)O` (centres undefined): the INHIBITION is reported as -35.22%.

Regarding `CCC1=NOC(CNCc2cnc(-c3ccccc3C)s2)C1` (centres undefined), the INHIBITION is given as -31.79%.

As for `CNC(=O)[C@H]1C[C@H]2CN(C(=O)Nc3ccccc3)C[C@@H]1O2`, the INHIBITION is reported as 7.35%.

On to `Cc1ccc2[nH]c(-c3cn(C4CCNCC4)nn3)nc2c1C`, for which the INHIBITION was 68.42%.

With `Cc1ccc2nc(CN3CCCC3c3cccnc3)cc(O)c2c1` (centres undefined), the INHIBITION is reported as 50.59%.

For the compound `Cc1ccsc1C(O)CNS(=O)(=O)Cc1ccc(F)cc1` (centres undefined), the INHIBITION is reported as -10.98%.

Regarding `CCc1ccc(C(=O)N2CCCC2c2nnc3n2CCCCC3)o1` (centres undefined), the INHIBITION is on record as 17.33%.

On to `Cc1csc(N2CCCN(C(=O)c3c(C)noc3C)CC2)n1`, for which the INHIBITION was 24.65%.

Take `Cc1cc(C(=O)NCCc2cn3nc(C)sc3n2)c(C)o1`: the INHIBITION is on record as 55.66%.

For the compound `O=C(c1ccnc(-n2ccnc2)c1)N1CCCC(n2cccn2)C1` (centres undefined), the INHIBITION is -58.05%.

As for `CCn1nc(C)c(S(=O)(=O)Nc2cccc(C(=O)O)c2C)c1C`, the INHIBITION stood at -4.15%.

`COc1ccc(CN2C[C@@H]3OCCN(CCN4CCCC4)[C@@H]3C2)cc1`: the INHIBITION was 28.85%.

On to `O=C(CN1CCN(c2ncnc3cccc(F)c23)CC1)N1CCCC1`, for which the INHIBITION worked out at -11.35%.

In the case of `Cc1c(C2CCCN(C(=O)c3cccnc3)C2)n2c(nc1=O)CCC2` (centres undefined), the INHIBITION is given as -16%.

With `CC(=O)N1CCCN(C(=O)c2ccc(=O)n(C)c2)c2ccccc21`, the INHIBITION was 28.18%.

In the case of `CN(C)Cc1nnc(C2CCN(c3ncccn3)CC2)n1C1CC1`, the INHIBITION was -61.17%.

As to `CCCc1nc(C)c(C(=O)NS(=O)(=O)c2ccc(C#N)cc2)s1`, the INHIBITION is on record as 55.63%.

Take `O=C(c1cccnc1O)N(CCO)Cc1cc(Br)ccc1F`: the INHIBITION is recorded as 52.89%.

With `CN1C[C@H](O)[C@]2(CCN(Cc3ccc(F)c(F)c3)C2)S1(=O)=O`, the INHIBITION is 6.4%.

Regarding `NCCc1cccc(CN2CCN(c3ccccc3)C(=O)C2)c1`, the INHIBITION was 22.72%.

In the case of `CCc1ccc(NC(=O)N2C[C@@H]3C[C@H](C(=O)NC)[C@H](C2)O3)cc1`, the INHIBITION is recorded as -56.73%.

In the case of `COC(=O)NCC(=O)NCC(C)(C)c1cccc(Br)c1`, the INHIBITION is on record as 19.07%.

Regarding `CN(C)S(=O)(=O)N1CCC(Oc2ccccn2)CC1`, the INHIBITION is -19.47%.

For `O=C(c1ccco1)N1CCCC1C1CCN(Cc2ccccc2)CC1` (centres undefined), the INHIBITION was 3%.

As for `O=C(O)C1CCCN(C(=O)CCn2ccc3c(Cl)cccc32)C1` (centres undefined), the INHIBITION was -23.9%.

With `Cc1cc(C(=O)N2CCN(CC(O)Cn3cccn3)CC2)c(C)o1` (centres undefined), the INHIBITION is recorded as 12.62%.

For the compound `Nc1cc2c(nn1)CCN(C(=O)CC1CCCCC1)C2`, the INHIBITION was determined as 38.76%.

Consider `COCC1CN(Cc2ccoc2)Cc2nn(C)cc21` (centres undefined), for which the INHIBITION was 17.69%.

On to `Cc1ccc(CN2CCn3c(CNC(=O)c4cccn4C)cnc3C2)s1`, for which the INHIBITION is listed as -40.86%.

For `CCNC(=O)[C@@H]1C[C@@H](NC(=O)CSC)CN1Cc1ccncc1`, the INHIBITION is 16.05%.

`CNC(=O)CN1CCCC1c1ccccc1Br` (centres undefined): the INHIBITION amounted to 1.9%.

Turning to `CSCC[C@H](N)c1nnc(SCc2cc(C)ccc2C)o1`, the INHIBITION is reported as 17.15%.

Consider `Cc1nc(C)c(CC(=O)N2C[C@@H](C(=O)O)[C@H](c3ccccc3C)C2)s1`, for which the INHIBITION is recorded as -57.67%.

Turning to `Cc1ccc([C@]2(O)CC[C@H]3CN(Cc4cccnc4)C[C@H]32)nc1`, the INHIBITION is listed as 12.16%.

As to `CCCn1nccc1NC(=O)CN1CCn2c(nnc2C2CC2)C1`, the INHIBITION is 9.36%.

Consider `CNC(=O)C1CCN(C(=O)c2cccn2Cc2cccs2)CC1`, for which the INHIBITION is 56.67%.

For `CCC(CC)C(=O)N1CCOC2(CNC2)C1`, the INHIBITION amounted to 58.95%.

On to `Cc1cnc(N)c(C(=O)C2CCN(C(=O)c3cnc(C)cn3)CC2)c1`, for which the INHIBITION is given as 25.72%.

In the case of `c1ccc(CCN2CCCC2c2cccc(Nc3nccs3)n2)cc1` (centres undefined), the INHIBITION worked out at 30.29%.

Take `Cn1cc(C2COC3(CCN(C(=O)Cn4cccn4)CC3)C2)cn1` (centres undefined): the INHIBITION was determined as 12.36%.

With `CCC1c2ccccc2CCN1C(=O)c1ccnc(C(=O)OC)c1` (centres undefined), the INHIBITION stood at 20.34%.

As to `COc1ccccc1OCCN1CCC(N2CCNC2=O)CC1`, the INHIBITION is recorded as 3.86%.

For `Cc1cc(C(F)(F)F)nn1CCCNC(=O)C1CCC1`, the INHIBITION amounted to 31.12%.

Take `Cc1cccnc1NC(=O)c1ccc(-n2cncn2)nn1`: the INHIBITION is 9.92%.

Regarding `COc1ccccc1C(C)(C)NC(=O)Nc1ccc(F)c(C(N)=O)c1`, the INHIBITION is listed as 20.21%.

For `c1coc(CN2CCCC3(COCCN(Cc4c[nH]nn4)C3)C2)c1` (centres undefined), the INHIBITION is listed as -10.66%.

As for `Cc1cnc(Nc2cccc(C3CCCN3C(=O)CO)n2)s1` (centres undefined), the INHIBITION amounted to 35.31%.
